Results from PubChem BioAssay (NCATS).
Results filed as inconclusive are left out. A call without a number means that no potency is given here. Active and inactive are the calls of the source. Calls come from the whole dose curve; as a rule, active = well fitted curve in the direction sought with a large enough effect; inconclusive = small, poorly fitted or top-dose-only effect, or another doubt; inactive = no such curve, though single readings can be large; an effect the other way counts as inactive or inconclusive.

The compounds below were run against Cytochrome P450 3A4 (Homo sapiens) (UniProt P08684) (assay: qHTS Assay for Inhibitors and Substrates of Cytochrome P450 3A4 (AID 884; note: nearly all actives have a fitted effect of over 50% in size; note: potency is the fitted concentration of half-maximal effect)). Settings: recombinant CYP3A4, Luciferin-PPXE luminescence; series mostly up to 57.1 µM.
Sequence of Cytochrome P450 3A4 (Homo sapiens) (P08684 whole entry, looked up): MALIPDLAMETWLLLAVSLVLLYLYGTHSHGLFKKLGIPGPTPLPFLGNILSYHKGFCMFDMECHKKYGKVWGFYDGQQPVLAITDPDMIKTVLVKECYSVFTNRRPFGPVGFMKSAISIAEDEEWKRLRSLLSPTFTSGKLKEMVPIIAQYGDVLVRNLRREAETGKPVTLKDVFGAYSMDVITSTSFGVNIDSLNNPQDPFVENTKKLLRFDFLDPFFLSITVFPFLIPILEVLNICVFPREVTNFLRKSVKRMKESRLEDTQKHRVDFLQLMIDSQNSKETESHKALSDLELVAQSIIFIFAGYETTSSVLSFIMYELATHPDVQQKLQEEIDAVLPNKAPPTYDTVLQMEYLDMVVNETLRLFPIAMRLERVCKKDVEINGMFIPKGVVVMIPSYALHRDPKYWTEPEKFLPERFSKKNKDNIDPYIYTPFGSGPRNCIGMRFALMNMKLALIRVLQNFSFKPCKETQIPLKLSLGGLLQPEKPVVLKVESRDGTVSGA
Procedure, shortened: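 20 nM human CYP3A4 with 25 uM Luciferin-PPXE (at KM) in 200 mM KPO4, preincubated 10 min with compound; NADPH regeneration started a 60 min RT reaction. Luciferin detected by luminescence, normalized to 57 uM ketoconazole as full inhibition.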
For `C[N+](C)(C)CC(O)CC(=O)O` (centres undefined), the Potency was “inactive”. In the case of `COc1ccc2ccc(=O)oc2c1`, the Potency is reported as “inactive”. With `Cc1occc(=O)c1O` the Potency was “inactive”. With `O=C(/C=C/c1ccc(O)c(O)c1)OC(Cc1ccc(O)c(O)c1)C(=O)O` (centres undefined) the Potency was “inactive”. In the case of `O=c1ccc2ccc(O)cc2o1`, the Potency is reported as “inactive”. With `O=C(Cc1cccs1)NC1C(=O)N2C(C(=O)[O-])=C(C[n+]3ccccc3)CSC12` (centres undefined) the Potency was “inactive”. In the case of `C=C(C)[C@H]1CC=C(C)C(=O)C1`, the Potency is reported as “inactive”. `CN1C(CC(=O)c2ccccc2)CCCC1CC(O)c1ccccc1` (centres undefined) was tested, and the Potency was “inactive”. In the case of `CC(C)(S)[C@H](N)C(=O)O`, the Potency is reported as “inactive”. In the case of `C=C[C@](C)(O)CCC=C(C)C`, the Potency is reported as “inactive”. With `COS(C)(=O)=O` the Potency was “inactive”. With `CC1=CC(=O)CC(C)(C)C1(O)/C=C/C(C)=C\C(=O)O` (centres undefined) the Potency was “inactive”. In the case of `C=C(NC(=O)C(=C)NC(=O)c1csc(C2=NC3c4csc(n4)C4NC(=O)c5csc(n5)C(C(C)(O)C(C)O)NC(=O)C5CSC(=N5)C(=CC)NC(=O)C(C(C)O)NC(=O)c5csc(n5)C3(CC2)NC(=O)C(C)NC(=O)C(=C)NC(=O)C(C)NC(=O)C(C(C)CC)NC2C=Cc3c(C(C)O)cc(nc3C2O)C(=O)OC4C)n1)C(N)=O` (centres undefined), the Potency is reported as “inactive”. With `Cc1cnc(CNc2ncnc3ccc(-c4ccccc4C(F)(F)F)cc23)cn1` the Potency was 2 µM (active). For `COc1ccccc1CNc1ncnc2ccc(-c3cccc(C#N)c3)cc12`, the Potency was 7.94 µM (active). For `FC(F)(F)c1ccccc1-c1ccc2ncnc(NCc3cccs3)c2c1`, the Potency was 5.01 µM (active). For `CC(C)N1CCN(c2ccc(OC[C@@H]3CO[C@@](Cn4cncn4)(c4ccc(Cl)cc4Cl)O3)cc2)CC1`, the Potency was 1.58 µM (active). `C=CC(C)(O)CCC=C(C)C` (centres undefined) was tested, and the Potency was “inactive”. `O=c1cc(-c2ccc(O)cc2)oc2cc(O[C@H]3OC(CO)C(O)C(O)C3O)cc(O)c12` (some centres undefined) was tested, and the Potency was “inactive”.

The compounds below were run against Cytochrome P450 3A4 (Homo sapiens) (UniProt P08684) (assay: qHTS Assay for Activators of Cytochrome P450 3A4 (AID 885; note: nearly all actives have a fitted effect of over 65% in size)). Settings: recombinant CYP3A4, Luciferin-PPXE luminescence, 60 min; series mostly up to 57.1 µM.
Procedure, shortened: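 Human CYP3A4 (20 nM) with Luciferin-PPXE at 25 uM (its KM) in 200 mM KPO4; 10 min compound preincubation, then NADPH regeneration and 60 min reaction at RT. Luciferin read by luminescence; normalized to 57 uM ketoconazole full inhibition.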
In the case of `FC(F)(F)c1ccccc1-c1ccc2ncnc(N3CCOCC3)c2c1`, the Potency is reported as “inactive”. For `COc1cccc(Cn2c(=O)cnc3cnc(N4CCN(C)CC4)nc32)c1`, the Potency was “inactive”. `NC(Cc1c[nH]c2ccccc12)C(=O)O` (centres undefined) was tested, and the Potency was “inactive”. For `COc1cc2c(cc1OC)C1Cc3ccc(OC)c(OC)c3CN1CC2` (centres undefined), the Potency was “inactive”. With `CN1CCN(c2ccnc(-c3ccc(N(C)C)cc3)n2)CC1` the Potency was “inactive”. In the case of `COc1ncc2nc(-c3cccs3)c(=O)n(C)c2n1`, the Potency is reported as “inactive”. `N#Cc1cccc(-c2ccc3ncnc(NCc4ccccc4)c3c2)c1` was tested, and the Potency was “inactive”. For `Oc1ccc2c(c1)OCC1(O)Cc3cc(O)c(O)cc3C21` (centres undefined), the Potency was “inactive”. For `CN(C)C(=O)c1ccc(-c2nc(N(C)C)c3ccccc3n2)cc1`, the Potency was “inactive”. `COc1ccccc1-c1nccc(NCc2ccccc2)n1` was tested, and the Potency was “inactive”. `Cc1cnc(CNc2ncnc3ccc(-c4ccccc4C(F)(F)F)cc23)cn1` was tested, and the Potency was “inactive”. In the case of `COc1ccccc1CNc1ncnc2ccc(-c3cccc(C#N)c3)cc12`, the Potency is reported as “inactive”. For `FC(F)(F)c1ccccc1-c1ccc2ncnc(NCc3cccs3)c2c1`, the Potency was “inactive”. In the case of `COc1ccccc1CNc1cc(-c2cccc(C#N)c2)ncn1`, the Potency is reported as “inactive”. For `CC(C)N1CCN(c2ccc(OC[C@@H]3CO[C@@](Cn4cncn4)(c4ccc(Cl)cc4Cl)O3)cc2)CC1`, the Potency was “inactive”.
